Measurements: PubChem BioAssay (NCATS)
Inconclusive results are not listed. Entries that show only a call come without a potency. Calls of active or inactive are those of the source. Calls come from the whole dose curve; as a rule, active = well fitted inhibition curve with a large enough effect; inconclusive = small, poorly fitted or top-dose-only effect; inactive = no such curve, though single readings can be large or run the other way.

target: Single-stranded DNA cytosine deaminase (Homo sapiens) (UniProt Q9GZX7); assay: Validation qHTS assay for inhibitors of Activation Induced Cytidine Deaminase (AID): AID signal (AID 1347429); conditions: Recombinant AID, FRET ssDNA deamination with UDG, fluorescence; series mostly up to 115 µM
In short: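 Compounds (final up to 114 uM) preincubated with AID plus UDG; 250 nM DJC20/DJC23 substrate mix (4x stock) added, 4 hr at room temperature, then NaOH, 30 min. Read 1 fluorescence at 540 nm excitation, 590 nm emission.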

Chain of Single-stranded DNA cytosine deaminase (Homo sapiens) (Q9GZX7 whole entry, looked up): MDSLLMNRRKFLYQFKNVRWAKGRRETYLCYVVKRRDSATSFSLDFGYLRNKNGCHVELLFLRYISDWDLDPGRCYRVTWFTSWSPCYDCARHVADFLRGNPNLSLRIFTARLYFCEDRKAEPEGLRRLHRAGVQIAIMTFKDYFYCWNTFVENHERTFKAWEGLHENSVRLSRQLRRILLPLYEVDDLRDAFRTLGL

Structure (SMILES)	Potency
Cc1cc2c(cc1Cl)N(C(=O)Nc1ccnc3ccccc13)CC2	inactive
COc1ccccc1N1CCN(CCCCNC(=O)c2ccc3ccccc3c2)CC1	inactive
NCCCNCCCCNCCCN	inactive
CN1CCC2(CCN3CCc4c(oc5ccccc45)C3C2)N(C)C1=O (stereo unspecified)	inactive
CC(C)NCC(O)COc1ccc(CC(N)=O)cc1 (stereo unspecified)	inactive
C=CCn1c(=O)c2c(nc(-c3ccc(S(=O)(=O)O)cc3)n2C)n(C)c1=O	inactive
NC(Cc1cccc(-c2ccccc2CP(=O)(O)O)c1)C(=O)O (stereo unspecified)	inactive
COc1ccc(-c2ccc(N)[n+](CCCC(=O)O)n2)cc1	inactive
O=c1[nH]c(=O)c2nc3ccccc3nc2[nH]1	inactive
COc1ccc2c(c1)c(CC(=O)O)c(C)n2Cc1ccc(Cl)cc1	inactive
O=C(O)/C=C/c1cnc[nH]1	inactive
O=[N+]([O-])c1cccc2cn[nH]c12	inactive
NCCNS(=O)(=O)c1cccc2c(Cl)cccc12	inactive
CC1CCN=C(N)S1 (stereo unspecified)	inactive
CC(=O)N[C@@H](Cc1c[nH]c2ccccc12)C(=O)OCc1cc(C(F)(F)F)cc(C(F)(F)F)c1	inactive
COC1(C2=NCCN2)COc2ccccc2O1 (stereo unspecified)	inactive
CC(=O)[C@H]1CCC2C3CC=C4C[C@@H](OS(=O)(=O)O)CC[C@]4(C)C3CC[C@@]21C (stereo partly specified)	inactive
NCCC1CCCC(CCN)N1 (stereo unspecified)	inactive
CCN1C(=O)C=CC1=O	inactive

Structure (SMILES)	Potency
CC#CCOC(=O)c1c(C)nc2sc3c(c2c1N)CCC(O)C3 (stereo unspecified)	inactive
Cc1cc(Cn2cnc3c2C[C@@H](C(=O)O)N(C(=O)C(c2ccccc2)c2ccccc2)C3)ccc1N	inactive
NC(=O)c1cc[n+](CC2=C(C(=O)O)N3C(=O)[C@@H](NC(=O)[C@@H](c4ccccc4)S(=O)(=O)[O-])[C@H]3SC2)cc1	inactive
O=[N+]([O-])c1cccc2c(Br)[nH]nc12	inactive
CCOC(=O)C12CC1/C(=N/O)c1ccccc1O2 (stereo unspecified)	inactive
NC1(C(=O)O)CCc2cc(C(=O)O)ccc21 (stereo unspecified)	inactive
CC(N)=O	inactive
CN1CC(O)C(O)C(O)C1CO (stereo unspecified)	inactive
CC(O)C(O)[C@H]1CNc2nc(N)[nH]c(=O)c2N1 (stereo partly specified)	inactive
N[C@@H](CCC(=O)N[C@H](CSN=O)C(=O)NCC(=O)O)C(=O)O	inactive
Cn1c(=O)c2[nH]c(-c3ccc(S(=O)(=O)O)cc3)nc2n(C)c1=O	inactive
C[C@@H](NCCc1ccc(O)cc1)[C@@H](O)c1ccc(O)cc1	inactive
C=C1C(=O)O[C@@H]2[C@H]3O[C@]3(C)CCC=C(C)CC[C@@H]12	inactive
[Li+]	inactive
CCc1ccc2c(-c3cccc(Cl)c3)nc(=O)n(CC)c2n1	inactive
N[C@H](C(=O)O)[C@H](O)C(=O)O	inactive
N#C/C(=C\c1ccc(O)c(O)c1)C(=O)NCCc1ccccc1	inactive
C[C@@]1(C2CCCC2)Cc2cc(OCC(=O)O)c(Cl)c(Cl)c2C1=O	inactive
O=C(O)c1ccccc1Nc1cccc(OCc2ccc3ccccc3n2)c1	inactive

tested on: not listed separately; assay: Primary qHTS for inhibitors of La Crosse Virus (LACV) - induced cell death in SH-SY5Y cells (AID 1508616); conditions: SH-SY5Y LACV cytopathicity rescue, ATP luminescence, 6 d; series mostly up to 9.63 µM;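 note: top concentration of the series differs between compounds; higher means more rescue of cells from virus-induced death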
In short: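 Rescue of virus-induced death was read as ATPLite luminescence after 6 days at 37C, scaled between DMSO wells with LACV and without virus. Cells were SH-SY5Y, 6000/well, infected at 0.01 MOI after compound addition.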

Structure (SMILES)	Potency
Cc1cc2c(cc1Cl)N(C(=O)Nc1ccnc3ccccc13)CC2	inactive
COc1ccccc1N1CCN(CCCCNC(=O)c2ccc3ccccc3c2)CC1	inactive
NCCCNCCCCNCCCN	inactive
CN1CCC2(CCN3CCc4c(oc5ccccc45)C3C2)N(C)C1=O (stereo unspecified)	inactive
CC(C)NCC(O)COc1ccc(CC(N)=O)cc1 (stereo unspecified)	inactive
C=CCn1c(=O)c2c(nc(-c3ccc(S(=O)(=O)O)cc3)n2C)n(C)c1=O	inactive
NC(Cc1cccc(-c2ccccc2CP(=O)(O)O)c1)C(=O)O (stereo unspecified)	inactive
COc1ccc(-c2ccc(N)[n+](CCCC(=O)O)n2)cc1	inactive
O=c1[nH]c(=O)c2nc3ccccc3nc2[nH]1	inactive
COc1ccc2c(c1)c(CC(=O)O)c(C)n2Cc1ccc(Cl)cc1	inactive
O=C(O)/C=C/c1cnc[nH]1	inactive
O=[N+]([O-])c1cccc2cn[nH]c12	inactive
NCCNS(=O)(=O)c1cccc2c(Cl)cccc12	inactive
CC1CCN=C(N)S1 (stereo unspecified)	inactive
CC(=O)N[C@@H](Cc1c[nH]c2ccccc12)C(=O)OCc1cc(C(F)(F)F)cc(C(F)(F)F)c1	inactive
COC1(C2=NCCN2)COc2ccccc2O1 (stereo unspecified)	inactive
CC(=O)[C@H]1CCC2C3CC=C4C[C@@H](OS(=O)(=O)O)CC[C@]4(C)C3CC[C@@]21C (stereo partly specified)	inactive
NCCC1CCCC(CCN)N1 (stereo unspecified)	inactive
CCN1C(=O)C=CC1=O	inactive

Structure (SMILES)	Potency
CC#CCOC(=O)c1c(C)nc2sc3c(c2c1N)CCC(O)C3 (stereo unspecified)	inactive
Cc1cc(Cn2cnc3c2C[C@@H](C(=O)O)N(C(=O)C(c2ccccc2)c2ccccc2)C3)ccc1N	inactive
NC(=O)c1cc[n+](CC2=C(C(=O)O)N3C(=O)[C@@H](NC(=O)[C@@H](c4ccccc4)S(=O)(=O)[O-])[C@H]3SC2)cc1	inactive
O=[N+]([O-])c1cccc2c(Br)[nH]nc12	inactive
CCOC(=O)C12CC1/C(=N/O)c1ccccc1O2 (stereo unspecified)	inactive
NC1(C(=O)O)CCc2cc(C(=O)O)ccc21 (stereo unspecified)	inactive
CC(N)=O	inactive
CN1CC(O)C(O)C(O)C1CO (stereo unspecified)	inactive
CC(O)C(O)[C@H]1CNc2nc(N)[nH]c(=O)c2N1 (stereo partly specified)	inactive
N[C@@H](CCC(=O)N[C@H](CSN=O)C(=O)NCC(=O)O)C(=O)O	inactive
Cn1c(=O)c2[nH]c(-c3ccc(S(=O)(=O)O)cc3)nc2n(C)c1=O	inactive
C[C@@H](NCCc1ccc(O)cc1)[C@@H](O)c1ccc(O)cc1	inactive
C=C1C(=O)O[C@@H]2[C@H]3O[C@]3(C)CCC=C(C)CC[C@@H]12	inactive
[Li+]	inactive
CCc1ccc2c(-c3cccc(Cl)c3)nc(=O)n(CC)c2n1	inactive
N[C@H](C(=O)O)[C@H](O)C(=O)O	inactive
N#C/C(=C\c1ccc(O)c(O)c1)C(=O)NCCc1ccccc1	inactive
C[C@@]1(C2CCCC2)Cc2cc(OCC(=O)O)c(Cl)c(Cl)c2C1=O	inactive
O=C(O)c1ccccc1Nc1cccc(OCc2ccc3ccccc3n2)c1	inactive
